Potency data for five compounds are collected here from PubChem BioAssay AID463254 (National Center for Advancing Translational Sciences (NCATS), 2010).

Each structure is given as a SMILES string. The campaign covered roughly 330,000 compounds. About 40 (0.01%) were called active. Entries that show only a call come without a potency. The call rests on the fitted dose curve; in most records, active means well fitted inhibition curve with a large enough effect; inconclusive means small, poorly fitted or top-dose-only effect, or effect the other way; inactive means flat fitted curve, though single readings scatter. Many of the other results were omitted from the sample, so actives are more common in it than they were.
Potency means the concentration at half of the fitted maximal effect.

Ubiquitin carboxyl-terminal hydrolase 2 (Homo sapiens), sequence (O75604 whole entry, looked up): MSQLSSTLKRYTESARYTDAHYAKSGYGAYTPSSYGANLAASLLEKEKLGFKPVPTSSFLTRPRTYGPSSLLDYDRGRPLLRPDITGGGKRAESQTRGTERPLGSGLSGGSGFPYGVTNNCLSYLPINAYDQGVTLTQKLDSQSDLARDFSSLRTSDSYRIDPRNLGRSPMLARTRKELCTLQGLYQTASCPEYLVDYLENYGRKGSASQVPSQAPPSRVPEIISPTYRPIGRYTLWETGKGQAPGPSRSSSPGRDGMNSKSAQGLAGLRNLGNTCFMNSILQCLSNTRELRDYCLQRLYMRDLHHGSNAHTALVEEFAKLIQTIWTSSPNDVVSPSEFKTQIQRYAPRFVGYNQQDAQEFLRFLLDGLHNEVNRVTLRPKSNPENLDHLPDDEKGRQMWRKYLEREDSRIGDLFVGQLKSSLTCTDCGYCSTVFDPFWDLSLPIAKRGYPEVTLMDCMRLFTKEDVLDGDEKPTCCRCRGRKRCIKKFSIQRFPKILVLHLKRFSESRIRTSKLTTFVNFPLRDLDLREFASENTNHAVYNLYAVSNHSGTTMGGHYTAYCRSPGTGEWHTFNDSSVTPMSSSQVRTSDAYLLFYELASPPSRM

The assay concerns the target Ubiquitin carboxyl-terminal hydrolase 2 (Homo sapiens) (UniProt O75604). Put plainly: qHTS Assay for Inhibitors of Ubiquitin-specific Protease USP2a Using CHOP2 as the Reporter. Particulars: USP2 core, Ub-CHOP2 coupled fluorogenic reporter, 485/531; series mostly up to 38.3 µM. An excerpt:
NIH Molecular Libraries Screening Centers Network [MLSCN] NIH Chemical Genomics Center [NCGC] MLSCN Grant: XO1-MH079852-01 PI Name: Nicholson, Ben. Progenra Inc, Malvern, PA NCGC Assay Overview: Homeostasis of cellular proteins is maintained through a combination of synthesis and degradation. The pathway that accounts for the majority of protein degradation is the ubiquitin-proteasomal pathway. Ubiquitin (Ub) is highly conserved in all cells and the generation of a multi-Ub chain typically targets proteins for degradation by the proteasome. However, ubiquitination is highly reversible and dynamic. Deubiquitination, the reverse process, is catalyzed through the action of enzymes referred to as isopeptidases or deubiquitinating enzymes (DUBs). This group of enzymes is collectively responsible for maintaining adequate pools of free ubiquitin and regulating the ubiquitination status of cellular proteins. The class of DUBs referred to as the ubiquitin-specific proteases (USP) family functions endoproteolytically to cleave Ub chains from a wide range of protein substrates. USP2a deubiquitinates fatty acid synthase (FASN) which has recently been identified as an emerging oncology target. To identify inhibitors of USP2a a cell-free assay was employed. […] The reporter enzyme chosen is an enterokinase called CHOP2, which is activated when the Ub is cleaved by USP2. The free and now activated reporter can subsequently act on its reporter substrate. Thus, this coupled assay gives a fluorescent read-out at excitation/emission wavelengths of 485/531. The assay was developed by Progenra, Inc. and has been licensed for sale by LifeSensors, Inc. as Ub-CHOP2-Reporter-Kit (#PR1101).
NCGC Assay Protocol Summary: The assay buffer, prepared fresh at the day of the assay, contains 20mM Tris-HCl pH 8.0, 2mM CaCl2, 2mM beta-Mercaptoethanol, 0.05% CHAPS. 3ul of 20nM (10nM final) USP2 core, which is stored on ice, is dispensed into a medium-binding black solid Kalypsys 1,536 well plate using the Kalypsys dispenser. The assay plate is then pinned with 23nL compound with the Kalypsys pintool in columns 5-48. The controls are pinned as follows: column 1 two-fold dilutions of 2M NEM in duplicate; column 2 2M NEM (final concentration 38.2mM); column 3&4 DMSO. The assay plate is incubated at RT for 30min. Subsequently, 1.5uL of 100nM (25nM final) Ub-CHOP2 and 1.5uL of 100nM (25nM final) Reporter Substrate (both stored on ice and protected from light) were dispensed into the plate using the Kalypsys dispenser. Plates were read after 60min RT incubation on a ViewLux (Perkin Elmer) plate reader using the following wavelengths Ex 485nm /Em 531nm. Data were normalized to the to AC100 inhibition (NEM). Concentration-response curves were fitted to the normalized data and the concentration-response curves were then classified based on curve quality (r2), response magnitude and degree of measured activity. The time zero reading was used to flag fluorescence artifacts. Keywords: ubiquitination, deubiquitination, proteases, profluorescent, MLSMR, MLPCN, NIH Roadmap, qHTS, NCGC
As to `O=C(OCC1O[C@@H](OC(=O)c2cc(O)c(O)c(O)c2)[C@@H](OC(=O)c2cc(O)c(O)c(O)c2)[C@@H](OC(=O)c2cc(O)c(O)c(O)c2)[C@@H]1OC(=O)c1cc(O)c(O)c(O)c1)c1cc(O)c(O)c(O)c1` (stereo not given in full), the Potency is 6.31 µM (active).

Take `CC(C)(C)[C@]1(O)C[C@@H]2OC(=O)C[C@@]23C(=O)O[C@@H]2OC(=O)[C@H](O)[C@]213`: the Potency result was “inactive”. Regarding `CC12CN3CC(C)(CN(C1)C3c1cccs1)C2` (stereo not given), the Potency entry is “inactive”.

For `Cc1ccnc(-n2c(C)cc(/C=C3\C(=O)NC(=S)N(C)C3=O)c2C)c1`, the Potency entry is “inactive”. As to `NC(=O)Cn1cc(C(=O)c2ccccc2F)c2ccccc21`, the Potency entry was “inactive”.
